# Screens as filed in PubChem.
# SKN-1 block: C. elegans SKN-1 inhibition; C. elegans VP596 Pgst-4::GFP/RFP ratio, acrylamide-induced, 24 h; inhibition, % at 21.8 µM; 0.49% of 360,000 active; AID 624304;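 active = interference check ratio from 0.5 to 1.5 plus GFP to RFP signal ratio inhibition reaching or exceeding a fixed threshold, cut at about 30% in these data, passing the limit was not always enough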
# MEKK3 PB1 HTS: MEKK3-MEK5 PB1 interaction, increase or decrease; binding response (% of control), % at 10 µM; bead-based flow cytometry, Alexa488-MEK5 binding to MEKK3; actives lie on both sides; 0 = blocked by unlabeled MEK5, 100 = vehicle; AID 1529; 1.4% of 290,000 active; Q99759;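 active = binding response more than 3 SD above or below the average of its plate-row segment, actives on both sides; inconclusive = wells at one plate position flagged as instrument error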;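 note: Alexa488 bead fluorescence after subtracting the streptavidin-only scavenger bead signal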
# MEKK2wt PB1 HTS: raises or lowers MEK5 binding to wildtype human MEKK2 PB1 domain; bead flow cytometry, Alexa488-MEK5 binding to MEKK2 WT; actives lie on both sides; 1.1% of 290,000 active; binding response (% of control), % at 10 µM; in the data active = binding response below about 67% or above about 130%; inconclusive = no clear call, values can overlap the other calls; inactive = in between
# MEKK2 mut-MEK5: signal of MEK5 binding to mutant human MEKK2 PB1 domain | bead flow cytometry, Alexa488-MEK5 binding to MEKK2 mutant | percent response, % at 10 µM | 0.35% of 290,000 active; in the data active = percent response above about 24%, passing the limit was not always enough
# CendR NRP1 mod: modulators of CendR peptide binding to human neuropilin-1. inhibition, % at 25 µM. O14786. FAM-RPARPAR peptide binding to NRP-1, fluorescence polarization. 0.85% of 360,000 active;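 active = inhibition or corrected inhibition above about 18%, plus a signal ratio from 0.5 to 1.5, limit read from the data, passing the limit was not always enough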
# Target sequence (O14786 whole entry, looked up): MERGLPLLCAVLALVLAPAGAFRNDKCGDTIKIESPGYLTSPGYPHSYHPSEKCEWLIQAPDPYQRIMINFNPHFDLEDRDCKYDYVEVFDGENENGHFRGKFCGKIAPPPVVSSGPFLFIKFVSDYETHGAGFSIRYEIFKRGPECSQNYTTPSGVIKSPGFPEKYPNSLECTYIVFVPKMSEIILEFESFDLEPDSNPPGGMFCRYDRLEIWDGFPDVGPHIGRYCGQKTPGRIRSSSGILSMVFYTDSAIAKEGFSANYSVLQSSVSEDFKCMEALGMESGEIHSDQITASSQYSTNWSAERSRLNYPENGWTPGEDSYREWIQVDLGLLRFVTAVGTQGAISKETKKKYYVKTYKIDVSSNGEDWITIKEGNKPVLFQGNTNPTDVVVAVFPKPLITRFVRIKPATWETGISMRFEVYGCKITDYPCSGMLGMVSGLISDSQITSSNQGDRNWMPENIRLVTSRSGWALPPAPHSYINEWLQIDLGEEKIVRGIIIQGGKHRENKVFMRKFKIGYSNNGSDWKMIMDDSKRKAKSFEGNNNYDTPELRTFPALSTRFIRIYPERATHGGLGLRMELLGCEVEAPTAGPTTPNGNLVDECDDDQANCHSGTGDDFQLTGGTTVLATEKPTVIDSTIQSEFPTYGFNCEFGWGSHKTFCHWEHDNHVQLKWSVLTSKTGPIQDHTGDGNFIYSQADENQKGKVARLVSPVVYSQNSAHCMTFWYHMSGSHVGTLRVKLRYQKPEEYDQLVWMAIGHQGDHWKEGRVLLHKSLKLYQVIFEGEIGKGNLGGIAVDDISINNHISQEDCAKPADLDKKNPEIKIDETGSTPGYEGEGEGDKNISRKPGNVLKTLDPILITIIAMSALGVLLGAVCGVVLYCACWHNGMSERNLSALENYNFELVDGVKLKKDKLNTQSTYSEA
# MEKK2wt confirm: raises or lowers MEK5 binding to wildtype human MEKK2, retest. bead flow cytometry, Alexa488-MEK5 binding to MEKK2 WT; actives lie on both sides. AID 1892. binding response (% of control), % at 10 µM. shares compounds with MEKK3 PB1 HTS. 2.4% of 5,900 active; in the data active = binding response below about 16% or above about 210%; inactive = in between
# MEKK2mut confirm: signal of MEK5 binding to mutant human MEKK2, retest; 2% of 5,900 active; AID 1893; shares compounds with MEKK3 PB1 HTS; bead flow cytometry, Alexa488-MEK5 binding to MEKK2 mutant; percent response, % at 10 µM; in the data active = percent response mostly above about 71%, no sharp cut-off; inactive = mostly below about 38%;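 note: higher means compound restores mutant binding toward wildtype level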
# MEKK3-MEK5 inh: MEKK3-MEK5 PB1 inhibition, single concentration confirmation; shares compounds with MEKK3 PB1 HTS; bead flow cytometry, Alexa488-MEK5 binding to MEKK3; hits give low values; binding response (% of control), % at 10 µM; 1.8% of 5,900 active; AID 1894;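 active = binding response below 72% of control, or above a set upper limit, though filed actives all read lower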;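 note: 100% = DMSO only wells and 0% = binding blocked by excess unlabeled MEK5; lower values mean stronger disruption of MEK5 binding to MEKK3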
# Active calls of the source: *; ? = inconclusive; · = no result given; [ ] = remark or other dose. Hits are enriched below; roughly 3.2% of the tested compounds scored in any of these assays.
SMILES,SKN-1 block,MEKK3 PB1 HTS,MEKK2wt PB1 HTS,MEKK2 mut-MEK5,CendR NRP1 mod,MEKK2wt confirm,MEKK2mut confirm,MEKK3-MEK5 inh
CCN(CC)CCOC(=O)c1ccc(N/C=C(/C#N)c2nc(-c3ccc(OC)cc3)cs2)cc1,0,22*[inhibitor],72,19,-32,212*,31,84
COCCn1c(SCC(=O)Nc2ccccc2F)nc2c([nH]c3ccccc32)c1=O,16,93,97,1,-5,·,·,·
COCCSc1nnc(NS(=O)(=O)c2ccc(F)cc2)s1,10,136*,119,0,-7,105,19,106
COc1ccc(C(=O)NC(=S)NNC(=O)c2cnccn2)cc1,-2,114,106,0,7,·,·,·
CCOc1ccc(OCCCCOc2ccccc2C(C)=O)cc1,3,104,111,3,-12,·,·,·
O=C(c1[nH]c(C(F)(F)F)nc1-c1ccccc1)N1CCN(c2ncccc2C(F)(F)F)CC1,4,·,·,·,0,·,·,·
O=C1/C(=C/c2cccs2)N=C(c2cccs2)N1Nc1ccccc1,15,88,57*[inhibitor],-16,10,78,-8,103
Cc1cc(C)n(-c2nc(SCCN(C)C)c3c4c(sc3n2)CCCC4)n1,2,124*,211*,49*,-2,152,28,98
Cc1ccc(NC2CCCN(C(=O)c3ccc4[nH]ccc4c3)C2)cc1C (stereo not drawn),10,97,95,-4,0,·,·,·
CC1=C(C(=O)N(C(C)C)C(C)C)CC(CC(=O)NCc2cccc3ccccc23)C(=O)N1Cc1ccc(F)cc1 (stereo not drawn),0,·,·,·,-16,·,·,·
CN(C)CCCN(C(=O)CCSc1ccccc1)c1nc2cc3c(cc2s1)OCO3,7,110,153*,12,0,126,10,99
COCc1cc(CN2CCCC(C(=O)Nc3ccc(-c4ccco4)cc3)C2)ccc1OC (stereo not drawn),3,102,127,16,-35,·,·,·
CCC(NC(=O)NCc1ccccc1)(C(F)(F)F)C(F)(F)F,8,151*,106,0,-15,101,2,104
C#CCOCCOCCOCCNc1nc(N2CCN(C(=O)[C@H]([C@@H](C)CC)n3cc([C@@H](N)CO)nn3)CC2)nc(N2CCN(C(=O)[C@H]([C@@H](C)CC)n3cc([C@@H](N)Cc4ccc(O)cc4)nn3)CC2)n1,2,103,134*,22,10,112,8,100
CCCCCCOC(=O)C[N+](C)(C)CCOC1CC2CCC1(C)C2(C)C (stereo not drawn),9,113,202*,14,-4,146,23,106
Cc1[nH]nc(N=CC2=C(O)CC(c3ccco3)CC2=O)c1-c1ccccc1 (stereo not drawn),-8,99,95,-9,6,·,·,·
Cc1ccc(NC(=O)COC(=O)c2ccco2)cc1S(=O)(=O)N1CCOCC1,-2,·,·,·,-15,·,·,·
Cc1c(C)[n+](=O)c(-c2ccc(Br)cc2)c(C)n1[O-],6,50*[inhibitor],47*[inhibitor],-7,1,94,-9,98
CCN1C[C@@H]2[C@@H]3C(=O)N(C)C(=O)[C@@H]3[C@](C)(C1=O)N2C(=O)c1ccc(C(F)(F)F)cc1,-2,·,·,·,4,·,·,·
CCOc1ccccc1CN1CCNC(=O)C1CC(=O)NCCC1=CCCCC1 (stereo not drawn),17,103,127,24*,45*,125,15,104
CCOc1ccc(-c2cccc(NS(=O)(=O)c3cccc([N+](=O)[O-])c3)c2)nn1,-2,·,·,·,14,·,·,·
CN(CC1COc2ccccc2O1)C(=O)CCNS(=O)(=O)c1ccc(F)c(Cl)c1 (stereo not drawn),-5,·,·,·,-2,·,·,·
COc1ccc(C(=O)Nc2nc3nccc(-c4ccccc4)n3n2)cc1,-2,180*,108,1,6,102,4,103
Cc1ccc([N+](=O)[O-])cc1N(CC(=O)NC1CCCC1)S(C)(=O)=O,4,73*[inhibitor],75,-7,2,103,-2,104
O=C(Nc1ccnn1C1CCN(C/C=C/c2ccccc2)CC1)c1cccc(F)c1,-15,107,140*,16,0,122,11,107
SMILES,SKN-1 block,MEKK3 PB1 HTS,MEKK2wt PB1 HTS,MEKK2 mut-MEK5,CendR NRP1 mod,MEKK2wt confirm,MEKK2mut confirm,MEKK3-MEK5 inh
CNCc1ccccc1Sc1ccc(OC)cc1,14,·,·,·,-4,·,·,·
Cc1ccc(S(=O)(=O)NCCNC(=O)CN2CCCC2)cc1,-4,93,96,-5,4,·,·,·
Cc1ccccc1Oc1nc2ccccn2c(=O)c1/C=C(\C#N)C(=O)Nc1c(C)n(C)n(-c2ccccc2)c1=O,6,122,101,0,-2,·,·,·
Brc1ccc(N=C/C=C/C=C/Nc2ccc(Br)cc2)cc1,17,46*[inhibitor],38*,140*,-6,48,-30,64*
CCN(CC)CCNC(C(=O)Nc1cc(C(F)(F)F)ccc1Cl)c1ccccc1 (stereo not drawn),0,143*,106,0,12,111,7,103
Cc1ccc(S(=O)(=O)N2[C@@H](c3ccc(Br)cc3)C(C(=O)O)=CC[C@H]2c2ccc3c(c2)OCO3)cc1,3,·,·,·,0,·,·,·
O=[N+]([O-])c1ccc(N2CCN(Cc3ccc([N+](=O)[O-])o3)CC2)cc1,9,101,109,6,7,·,·,·
N#C/C(=C\c1cc2ccccc2nc1N1CCOCC1)C(=O)Nc1ccc(N2CCOCC2)cc1,-4,146*,106,3,-5,98,1,102
CCN1CCN(Cc2ccc(NC(=O)c3ccc(C)c(NC(=O)c4ccnnc4)c3)cc2C(F)(F)F)CC1,-13,81*[inhibitor],99,-6,2,112,5,103
COc1cc(-c2nc(-c3ccc(Br)o3)no2)cc(OC)c1OC,5,107,105,9,-10,·,·,·
CCCCCc1cc(=O)oc2c(C(CCN(CC)CC)c3ccc(N(C)C)cc3)c(OC)cc(OC)c12 (stereo not drawn),2,108,166*,23,1,185,37,109
N=c1c2ccccc2nc2n1CCCCC2,1,·,·,·,-4,·,·,·
COc1cc2c(cc1OC)C(O)C(O)(CO)C(C(=O)O)C2c1cc(OC)c(OC)c(OC)c1 (stereo not drawn),-4,·,·,·,6,·,·,·
O=C(NCc1ccccn1)c1cccc(S(=O)(=O)N2CCCCC2)c1,6,·,·,·,8,·,·,·
CCNC(=S)NCc1ccc(F)cc1,3,134*,109,-1,-3,102,-2,98
